Only some compounds are listed: those with a hit (about 1.2% of all), similar ones and a draw of the others.
KCNH2 3.1 inh: inhibitors of human KCNH2 3.1 potassium channel isoform; U2OS KCNH2 3.1, thallium flux FluxOr; active compounds read low; activity change, % (tested at about 1.8 µM); 340,000 tested, 0.95% active;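 active = maximum activity change below -70%; inconclusive = maximum activity change from -70% to -50%; inactive = maximum activity change above -50%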;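 note: thallium influx rate constant from kinetic fluorescence after stimulation buffer; % is set by controls: 0 for no effect and ±100 for the full control effect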
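We transduce U2OS cells with the mutant 3.1 virus, culture them overnight, load FluxOr with Red40 quencher for 45 min, then add stimulation buffer and read kinetically for 2 min to derive a normalized rate constant.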
hERG WT inh: inhibitors of human wildtype KCNH2 potassium channel; Q12809; U2OS, BacMam KCNH2, thallium flux FluxOr; active compounds read low; activity change, % at 1.84 µM; 340,000 tested, 0.37% active; AID 720551;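 active = maximum activity change below -70%; inconclusive = maximum activity change between -70% and -50%; inactive = maximum activity change above -50%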; note: % is set by controls: 0 for no effect and ±100 for the full control effect
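U2OS cells were transduced with wild-type KCNH2 virus (2.03 x 10^8 / mL) for 4 h at room temperature, then cultured overnight at 37 C. Thallium flux was read with FluxOr dye. Rate constants were normalized to DMSO controls.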
TRPV1 potentiator: enhances activation of the human vanilloid receptor TRPV1; TRPV1-expressing cells, Fluo-8 calcium influx, capsaicin EC20 potentiation; potentiation, % at 8.33 µM; 320,000 tested, 0.02% active; Q8NER1; in the data active = potentiation above about 80%; inconclusive = between about 30% and that limit; note: 0% is about no effect
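Fluo-8 calcium influx in TRPV1-expressing cells, kinetic read (ex 480/em 520 nm). Compound added and read 3 min for agonist activity, followed by capsaicin at EC20 final and 2 min further read for enhancement.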
TRPV1 ag: activates the human vanilloid receptor TRPV1; TRPV1-expressing cells, Fluo-8 calcium influx, agonist mode; activation, % at 8.33 µM; 320,000 tested, 0.19% active; in the data active = activation above about 80%; inconclusive = between about 30% and that limit; note: 0% is about no effect
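Cells expressing TRPV1 were dye-loaded with Fluo-8 and read kinetically: 10 s baseline, 3 min after compound (agonist portion), then 2 min after EC20 capsaicin (allosteric enhancer portion). Calcium-bound dye fluorescence at 480/520 nm.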
* = called active by the depositor; ? = inconclusive; . = not tested or not shown.

SMILES | KCNH2 3.1 inh | hERG WT inh | TRPV1 potentiator | TRPV1 ag
COc1ccc(C(=O)NCC(=O)N/N=C/c2cccc(OC(=O)c3ccco3)c2)cc1OC | -3 | -75* | -10 | 8
COCCNC(=O)c1cccc(OC2CCN(Cc3ccc(OC(F)F)cc3)CC2)c1 | -80* | 4 | -1 | 6
Cc1ccc(S(=O)(=O)N2CCN(C(=O)c3ccc(-n4cncn4)c([N+](=O)[O-])c3)CC2)c(C)c1 | -12 | 21 | . | .
CSC(=NC#N)N1CCN(c2ccc([N+](=O)[O-])cc2)CC1 | -79* | 14 | 1 | 4
O=C(NCCCn1ccnc1)/C(=C/c1ccc(F)cc1)NC(=O)c1ccccc1 | -116* | -9 | 4 | 2
CN1CCC(CO)(Cc2ccccc2)CC1 | -27 | -9 | 6 | 3
COC(=O)c1ccc(CN2CCC(CO)(CCOc3ccccc3)CC2)cc1 | -97* | -5 | 0 | 4
Cc1ccc(OCCn2cc(/C=N/NC(=O)c3ccncc3)c3ccccc32)cc1 | -5 | -187* | 11 | 7
O=C(NN=C1CCCC1)c1cc(-c2ccccc2)n[nH]1 | 5 | -1 | 4 | -2
CCOC(=O)C1(CC2CC2)CCN(Cc2ccc(OC)cc2F)CC1 | -108* | 17 | -14 | 2
O=C(NCC(c1ccco1)N1CCCC1)c1ccc(Cl)c(S(=O)(=O)N2CCc3ccccc32)c1 (stereo not drawn) | -77* | -20 | 5 | 1
CCCCCCN1C[C@H](O)[C@@H](n2cc(C3CC3)nn2)C[C@@H]1c1ccc(OC)cc1 | -117* | ? | . | .
CC(=O)OCCn1c2nc(=O)[nH]c(=O)c-2nc2cc(C)c(C)cc21 | -17 | -4 | -21 | 122*
COc1cccc(-c2cc(C(=O)N3CCc4ccccc4C3)[nH]n2)c1 | 9 | -302* | -17 | 29
Cc1nc(N2CCN(c3ccccn3)CC2)c2c(C)c(C(=O)Nc3ccc(F)cc3F)sc2n1 | -93* | -15 | -8 | ?
COCc1ccc(C(=O)NC2CCCc3c2cnn3-c2ccc(C)c(C)c2)o1 (stereo not drawn) | -1 | -10 | -4 | 2
O=C(Nc1ccc(S(=O)(=O)N2CCOCC2)cc1)c1ccc(S(=O)(=O)N2CCOCC2)cc1 | -1 | 7 | -7 | ?
CC(OC(=O)c1cc(=O)[nH]c2ccccc12)C(=O)N1C(C)CCCC1C (stereo not drawn) | -2 | 0 | 2 | 1
CC(C)(C)S(=O)(=O)c1cnc2c(S(=O)(=O)c3ccccc3)cnn2c1N | -21 | -2 | 2 | -1
CCOc1ccc(OCC(=O)OCC(=O)N2CCN(S(=O)(=O)c3ccc(C)cc3C)CC2)cc1 | -3 | -2 | . | .
COc1ccc(OCC(=O)Nc2c(C(=O)N(CCN(C)C)Cc3ccco3)oc3ccccc23)cc1 | -111* | ? | 5 | 9
CC[C@]12c3[nH]c4ccccc4c3CCN1C(=O)C(CC(=O)NCCCOC)C[C@@H]2C(=O)N1CCN(C(=O)C2CC2)CC1 (stereo partly drawn) | -6 | 21 | . | .
Cn1c(COc2ccccc2)nnc1SCC(=O)c1cccc([N+](=O)[O-])c1 | -92* | -6 | 13 | 0
CCOc1ccc2oc(C(=O)N(CCOC)c3c(N)n(CC(C)C)c(=O)[nH]c3=O)c(C)c2c1 | 7 | 4 | 1 | -1
COc1ccccc1/C=N/NC(=O)c1ccc(=O)n(C)c1 | 5 | 0 | -2 | 0
SMILES | KCNH2 3.1 inh | hERG WT inh | TRPV1 potentiator | TRPV1 ag
CCOc1ccc(S(=O)(=O)Nc2cccc(C(=O)NCC3CCCO3)c2)cc1 (stereo not drawn) | -2 | 7 | 13 | -5
COc1ccc(O)c(CN2CC3CCC(CC3)C2)c1 | -13 | -3 | . | .
CCOC(=O)N1CCC(N2Cc3cccc(C(=O)Nc4ccc(CC)cc4)c3C2=O)CC1 | -112* | -10 | 1 | 3
CC1CCCCN1S(=O)(=O)c1ccc(N(C(=O)c2cnccn2)C(C(=O)NC2CCCC2)c2cccs2)cc1 (stereo not drawn) | 2 | 13 | 1 | 3
CCc1ccc(OCC(=O)Nc2ccncc2)cc1 | -14 | -3 | 1 | ?
Cc1cc(NC(=O)CSCC(=O)N(C)Cc2ccc(Cl)c(Cl)c2)no1 | 10 | -95* | -6 | ?
Cc1c(NS(=O)(=O)c2cccs2)cccc1-c1nc2cccnc2s1 | -87* | -3 | 17 | 1
O=C(NCc1ccccn1)C1CCN(C2CCN(Cc3cccc(F)c3)CC2)CC1 | 27 | 30 | . | .
Cc1nc(N2CCOCC2)c2c(C)c(C(=O)Nc3ccccc3C(F)(F)F)sc2n1 | 14 | 0 | -2 | 91*
CCOC(=O)c1ccc2[nH]c3c(c2c1)CCCCC3=O | -167* | 27 | -8 | 8
CC(C)C(c1nnnn1Cc1ccc(F)cc1)N1CCN(Cc2ccc3c(c2)OCO3)CC1 (stereo not drawn) | -71* | 1 | -4 | 16
Cc1ccc(S(=O)(=O)N2CCCN(Cc3nc4ccccc4c(=O)[nH]3)CC2)cc1 | 6 | -11 | -9 | -6
CC[C@]12c3[nH]c4ccc(OC)cc4c3CCN1C(=O)C(CC(=O)NCCc1ccccn1)C[C@@H]2C(=O)N1CCN(C(=O)c2ccco2)CC1 (stereo partly drawn) | 5 | -3 | . | .
Cc1ccc(-n2cccn2)c(CN2CCCC(CNC(=O)c3ccc(F)cc3)C2)c1 (stereo not drawn) | -48 | -25 | 5 | 2
C/C=C/c1ccc2c(c1)O[C@H](CN(C)CC1CCOCC1)[C@@H](C)CN([C@H](C)CO)S2(=O)=O | 10 | -12 | . | .
CCCNC(=O)C(Cc1ccc(F)cc1)NC(=O)c1ccccc1 (stereo not drawn) | 0 | -12 | -18 | 5
O=[N+]([O-])c1ccc(/C=C/C2=NN(c3ccccc3)C(c3ccco3)C2)cc1 (stereo not drawn) | -100* | ? | 26 | ?
Cn1cnc(C(=O)NCc2ccc(CNC(=O)OC(C)(C)C)cc2)c1C(=O)NCc1ccc(CNC(=O)OC(C)(C)C)cc1 | -115* | -3 | . | .
O=c1cc(CSc2nnnn2-c2ccccc2)nc2sccn12 | -72* | -6 | 11 | -1
CN(C)C(=S)Oc1ccccc1C1(C)OCCO1 | -6 | -7 | . | .
CCOC(=O)c1sc2ncn(CC(=O)NCC3CCCO3)c(=O)c2c1C (stereo not drawn) | -180* | -4 | -10 | 2
CCn1c(C(=O)NC2CCC(C)CC2)cc2sccc21 (stereo not drawn) | -2 | -233* | -6 | ?
COc1ccccc1NC(=O)CSc1nncs1 | 18 | -4 | . | .
COc1ccc(N2CCN(C(=O)c3ccc(COc4ccc([N+](=O)[O-])cc4)o3)CC2)cc1 | -21 | 5 | 8 | 3
O=C(NCCc1csc(-c2cccnc2)n1)c1ccc(Br)o1 | 6 | -71* | 25 | -3
SMILES | KCNH2 3.1 inh | hERG WT inh | TRPV1 potentiator | TRPV1 ag
CCc1ccc(NC(=O)c2sc3nc(C)nc(N4CCN(c5ccccn5)CC4)c3c2C)cc1 | ? | -9 | 2 | 2
O=C(CCNC(=O)c1ccc(Cl)cc1)NCc1ccco1 | . | -13 | . | .
C=CCOc1ccc(C2NC(=O)c3ccccc3O2)cc1OC (stereo not drawn) | 6 | -75* | . | .
Cc1nn(C)c(C(=O)Nc2ccc(S(=O)(=O)NC34CC5CC(CC(C5)C3)C4)cc2)c1Br | -3 | 2 | 81* | 2
CCc1noc(C)c1C(=O)NCCN1C(=O)S/C(=C\c2ccccc2F)C1=O | -77* | 2 | . | .
Cc1cc(C)n(CC(=O)O)n1 | -182* | -7 | 13 | 0
O=C(Nc1ccc2c(c1)Cc1ccccc1-2)c1ccncc1 | -12 | -9 | -12 | 81*
